The list is not random: actives were taken first. Their share in the collection is about 2%.
LEDGF integ inh: blockers of LEDGF/p75-dependent integrase strand transfer – biochemical, TR-FRET, high throughput, primary screen. HIV-1 integrase (with human LEDGF/p75). 370,000 tested, 0.64% active. inhibition, % at 3.7 µM. TR-FRET IN-LEDGF/p75 DNA integration, Eu/Cy5. AID 743269, 2014;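 active = inhibition above the screen-wide mean plus 3 SD, cut at about 13% in these data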;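 also: signal is the Cy5 over europium emission ratio at 671 and 618 nm; 0% = plate median of compound wells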
UHRF1 MBD2 ctr: UHRF1 methylated DNA binding inhibitors, primary screen, counter-screen for MBD2 inhibitor project, biochemical, TR-FRET, human UHRF1, single concentration; UHRF1 binding to methylated oligo; 370,000 tested, 0.75% active; inhibition, % at 4.4 µM; AID 687016, 2013; E3 ubiquitin-protein ligase UHRF1 (Homo sapiens), Q96T88; in the data active = inhibition above about 21%;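 also: UHRF1 SRA domain binding a hemimethylated CpG hairpin DNA probe; 0% = median of test compound wells and 100% = reference inhibitor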
Rin1 Abl inh: inhibitors of Rin1-Abl protein binding, primary screen, biochemical, TR-FRET; 360,000 tested, 0.4% active; inhibition, % at 7.35 µM; Tyrosine-protein kinase ABL1 (Homo sapiens) + Ras and Rab interactor 1 (Homo sapiens), …; AID 588664, 2011; in the data active = inhibition above about 5%, passing the limit was not always enough
MBD2 inh: inhibitors of MBD2 binding to methylated DNA, primary screen, biochemical, TR-FRET, DNA-binding domain, human. MBD2 binding to methylated oligonucleotide. 370,000 tested, 0.31% active. AID 686964, 2013. inhibition, % at 4.4 µM. Methyl-CpG-binding domain protein 2 (Homo sapiens), Q9UBB5; in the data active = inhibition above about 13%
Target sequence (Q9UBB5 whole entry, looked up, the tested form may be a part): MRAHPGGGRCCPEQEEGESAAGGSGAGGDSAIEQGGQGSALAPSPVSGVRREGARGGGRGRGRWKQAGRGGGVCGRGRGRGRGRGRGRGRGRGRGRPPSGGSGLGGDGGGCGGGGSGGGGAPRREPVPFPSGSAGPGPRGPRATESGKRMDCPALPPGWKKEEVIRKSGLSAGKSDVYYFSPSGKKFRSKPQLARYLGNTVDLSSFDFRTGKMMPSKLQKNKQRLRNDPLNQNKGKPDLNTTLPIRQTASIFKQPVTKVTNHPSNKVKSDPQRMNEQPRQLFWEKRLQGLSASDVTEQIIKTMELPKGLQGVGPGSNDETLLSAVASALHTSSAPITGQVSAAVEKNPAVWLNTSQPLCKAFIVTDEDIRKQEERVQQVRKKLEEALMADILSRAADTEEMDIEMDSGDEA
TCR CD3 inh: inhibitors of human TCR-CD3 interaction, primary screen, biochemical, fluorescence, TAMRA-labeled TCR probe | AID 651800, 2012 | inhibition, % at 9.4 µM | T-cell receptor (TCR) | 360,000 tested, 0.37% active;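 also: recombinant mutant TCR 2C K166C tagged with TAMRA read by polarization; 0% = receptor in buffer alone and 100% = receptor with positive control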
BSA TAMRA ctr: compounds interfering with TAMRA-BSA probe, counter-screen for TCR-CD3 interaction inhibitor project, biochemical, fluorescence, TAMRA-labeled BSA; TAMRA-labeled BSA probe fluorescence counterscreen; shares compounds with TCR CD3 inh; inhibition, % at 9.4 µM; AID 652035, 2013; 1,200 tested, 10% active; in the data active = inhibition above about 23%;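 also: 0% = buffer low control and 100% = reference high control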
TCR-CD3 conf: TCR-CD3 interaction inhibitors, retest, confirmation, biochemical, fluorescence, TAMRA-labeled TCR probe | 1,200 tested, 48% active | shares compounds with TCR CD3 inh | inhibition, % at 9.4 µM | TAMRA-labeled TCR probe fluorescence binding assay
UHRF1 DNA bind: UHRF1 methylated DNA binding inhibitors, counter-screen for MBD2 inhibitor project, biochemical, TR-FRET, human UHRF1; shares compounds with MBD2 inh; UHRF1 binding to methylated oligonucleotide; inhibition, % at 4.4 µM; 1,000 tested, 25% active; in the data active = inhibition above about 21%;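 also: UHRF1 SRA domain binding a labeled hemimethylated CpG hairpin DNA; 0% = vehicle only and 100% = reference inhibitor with vehicle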
MBD2 DBD conf: inhibitors of MBD2 binding to methylated DNA, confirmation, biochemical, TR-FRET, DNA-binding domain, human | shares compounds with MBD2 inh | TR-FRET MBD2-DBD binding to methylated oligonucleotide | inhibition, % at 4.4 µM | 1,000 tested, 26% active | AID 720531, 2013; in the data active = inhibition above about 14%
IN multimer up: HIV-1 IN multimer formation enhancers, counter-screen for LEDGF/p75 integration inhibitor project, biochemical, TR-FRET; shares compounds with LEDGF integ inh; TR-FRET HIV-1 integrase multimerization; activation, % at 7.7 µM; 2,000 tested, 17% active; in the data active = activation above about 8.9%
TRFRET interf: TR-FRET optical interference artefacts, confirmation, artefact control for LEDGF/p75-dependent integration inhibitor project, biochemical, HIV-1 IN multimerization. shares compounds with LEDGF integ inh. TR-FRET optical interference counterscreen. inhibition, % at 7.7 µM. 2,000 tested, under 10 active. AID 1053135, 2014;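 active = inhibition above the mean over all tested compounds plus 3 SD, which no compound reached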;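 also: 0% = integrase with antibodies and DMSO and 100% = antibodies without integrase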
LEDGF integ conf: inhibitors of HIV-1 IN-LEDGF/p75 DNA integration, confirmation, biochemical, TR-FRET | shares compounds with LEDGF integ inh | TR-FRET LEDGF/p75-dependent HIV-1 integration | inhibition, % at 3.7 µM | 2,000 tested, 36% active; in the data active = inhibition above about 14%
Active calls of the source: *; · = no result shown. Rule as the data show it, unless noted: active = inhibition above about 19%; inactive = the rest.

SMILES | LEDGF integ inh | UHRF1 MBD2 ctr | Rin1 Abl inh | MBD2 inh | TCR CD3 inh | BSA TAMRA ctr | TCR-CD3 conf | IN multimer up | TRFRET interf | LEDGF integ conf | others
O=C1OC(Nc2ncccn2)c2ccccc21 (stereo not drawn) | 0 | -5 | 4 | -4 | 6 | · | · | · | · | ·
Cc1nc2sc(C(c3ccco3)N3CCN(C(c4ccccc4)c4ccccc4)CC3)c(O)n2n1 (stereo not drawn) | 6 | -3 | -1 | 3 | 5 | · | · | · | · | ·
CCCC/C=C1/[C@H](c2ccccc2)N(C)C2=N[C@H](c3ccccc3)CC(=O)N21 | -4 | 0 | · | 3 | · | · | · | · | · | ·
CCCS(=O)(=O)NC(=O)C1(C)CCN(C(=O)c2snnc2C)C1 (stereo not drawn) | -1 | -1 | -3 | -3 | 0 | · | · | · | · | ·
CC(=O)Nc1cccc(-c2csc(C(C)(O)c3ccc(F)c(F)c3)n2)c1 (stereo not drawn) | -3 | 1 | 3 | 3 | 1 | · | · | · | · | ·
O=C(N/N=C/c1ccc(F)cc1)c1cc(-c2ccco2)nc2ccccc12 | 15* | 28* | 1 | 19* | 30* | -3 | 23* | 24* | -118 | 48* | UHRF1 DNA bind=52*;MBD2 DBD conf=36*
O=c1cc(-c2ccccc2)oc2cc(O)c(O)c(O)c12 | 30* | 12 | 21* | 8 | 38* | -13 | 24* | 5 | -27 | 26*
O=C(NC(=S)Nc1ccc(Br)cn1)c1cccs1 | 19* | 37* | -1 | 14* | 27* | 3 | 1 | -3 | 9 | -1 | UHRF1 DNA bind=4;MBD2 DBD conf=0
c1coc(-c2nc(-c3ccco3)c(-c3ccco3)nc2-c2ccco2)c1 | 90* | 95* | 6 | 67* | 26* | -7 | 8 | 8 | -30 | 82* | UHRF1 DNA bind=42*;MBD2 DBD conf=20*
CC1Cc2ccccc2N1C(=O)c1ccc2snnc2c1 (stereo not drawn) | -1 | -1 | -1 | 3 | -1 | · | · | · | · | ·
Cc1cc(SCC(=O)c2ccc(O)c(O)c2)n2nc(C)c(-c3ccccc3)c2n1 | 17* | -3 | 1 | -1 | 25* | -2 | 48* | 0 | 2 | 12
Clc1ccccc1N=Nc1ccccn1 | 25* | 5 | -1 | -1 | 28* | 8 | 13 | 1 | -4 | 16*
Cc1csc(NC(=O)CSc2sc3c(O)cc(=O)[nH]c3c2C#N)n1 | 38* | 79* | -2 | 52* | 23* | -12 | 1 | 41* | -144 | 20* | UHRF1 DNA bind=11;MBD2 DBD conf=7
O=C(OCC#CCSc1nnc(-c2cc3ccccc3cc2O)o1)c1ccc(F)cc1 | 2 | 2 | · | -3 | · | · | · | · | · | ·
Cc1ccccc1CN1CC2=C(CCN(Cc3ccccc3)C2=O)N2CCN=C12 | -2 | 0 | -2 | -2 | -5 | · | · | · | · | ·
O=C(COC(=O)CN1C(=O)c2ccccc2C1=O)Nc1ccccc1[N+](=O)[O-] | 1 | 24* | 1 | 19* | -12 | · | · | · | · | · | UHRF1 DNA bind=3;MBD2 DBD conf=2
COc1ccc(N2C[C@@]3(O)CC[C@@H](O)[C@@H](OC)[C@@H]3[C@@](C)(O)[C@@H]2CC=C(C)C)cc1 | 0 | 0 | · | 7 | 0 | · | · | · | · | ·
COc1ccc(NC(=O)CSc2sc3c(O)cc(=O)[nH]c3c2C#N)c(OC)c1 | 16* | 56* | 0 | 30* | 29* | -6 | 20* | 21* | -106 | 34* | UHRF1 DNA bind=22*;MBD2 DBD conf=12
Cc1nc(-c2cccc(NC(=O)c3ccc(-n4cccn4)cc3)c2)cs1 | -4 | -2 | 2 | -1 | -6 | · | · | · | · | ·
N[C@@H](Cc1ccc(O)c(O)c1)C(=O)O | 89* | 67* | 9 | 34* | 75* | -11 | 32* | 53* | -267 | 93* | UHRF1 DNA bind=96*;MBD2 DBD conf=59*
C/C(CC(=O)Nc1ccccn1)=N\NC(=O)c1ccccc1O | 38* | -5 | -1 | -5 | 45* | 23* | 37* | 1 | -4 | 46*
CCCCC(=O)NNC(=O)CC(=O)Nc1ccccc1C(=O)O | -3 | 2 | -1 | 0 | -5 | · | · | · | · | ·
Cc1ccsc1CNC(=O)C1(C)CCN1C(=O)C(C)C (stereo not drawn) | 1 | 1 | -3 | 1 | -3 | · | · | · | · | ·
COC(=O)[C@H](CC(C)C)N(CCc1cn(Cc2ccccc2)nn1)S(=O)(=O)c1ccccc1Br | 1 | -1 | · | 3 | · | · | · | · | · | ·
COc1ccc(CN2C(=O)c3ccnn3CC2(C)c2nnnn2-c2c(C)cccc2C)cc1 (stereo not drawn) | 4 | -2 | · | -6 | · | · | · | · | · | ·
Cc1nnc(NC(=O)c2cc(-c3ccco3)nc3ccccc23)s1 | 16* | 26* | -3 | 6 | 19* | 3 | 20* | 3 | -17 | 29*
Oc1ccc(N=Cc2ccc(OCc3ccccc3)cc2)cc1 | 34* | 8 | -2 | -3 | 32* | 4 | 0 | 22* | -78 | 35*
Nc1c(C(=O)NCC2CCCO2)sc2nc3c(c(-c4ccco4)c12)CC/C3=C\c1ccco1 (stereo not drawn) | 65* | 42* | 5.6* | 21* | 39* | -4 | 24* | 54* | -193 | 85* | UHRF1 DNA bind=92*;MBD2 DBD conf=106*
CC1OC(OCC2OC(Oc3c(-c4ccc(O)cc4)oc4cc(O)cc(O)c4c3=O)C(O)C(O)C2O)C(O)C(O)C1O (stereo not drawn) | 17* | 4 | 12 | -6 | 21* | -1 | 13 | 30* | -152 | 47*
